# A number with no mark means an inactive call.
# Compound: C#CCNC(=O)CCSSCCC(=O)NCCc1ccc(C=O)c(C=O)c1
# Experiment: lysine labeling ratio R10:1 (500 µM / 50 µM probe), SILAC-ABPP in living cells; higher = lower intrinsic lysine reactivity toward the probe, active = 2 or less
# Conditions: HeLa; probe concentrations 500 vs 50 µM
# Experimental: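 Living HeLa cells (SILAC light/heavy) in PBS at room temperature were labeled with 50 µM versus 500 µM of the lysine-reactive, reductant-cleavable probe OPA-S-S-alkyne (SILAC labeling time not stated). Probe-modified peptides were CuAAC-biotinylated, captured on neutravidin and eluted with DTT/IAA, then quantified by LC-MS/MS. R = median peptide ratio per lysine (500/50 µM), combined over 3 forward and 3 reverse SILAC replicates. Ratios are capped at 20; R < 2 = hyper-reactive.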
# Chain of UniProt Q15149 (Q15149 whole entry): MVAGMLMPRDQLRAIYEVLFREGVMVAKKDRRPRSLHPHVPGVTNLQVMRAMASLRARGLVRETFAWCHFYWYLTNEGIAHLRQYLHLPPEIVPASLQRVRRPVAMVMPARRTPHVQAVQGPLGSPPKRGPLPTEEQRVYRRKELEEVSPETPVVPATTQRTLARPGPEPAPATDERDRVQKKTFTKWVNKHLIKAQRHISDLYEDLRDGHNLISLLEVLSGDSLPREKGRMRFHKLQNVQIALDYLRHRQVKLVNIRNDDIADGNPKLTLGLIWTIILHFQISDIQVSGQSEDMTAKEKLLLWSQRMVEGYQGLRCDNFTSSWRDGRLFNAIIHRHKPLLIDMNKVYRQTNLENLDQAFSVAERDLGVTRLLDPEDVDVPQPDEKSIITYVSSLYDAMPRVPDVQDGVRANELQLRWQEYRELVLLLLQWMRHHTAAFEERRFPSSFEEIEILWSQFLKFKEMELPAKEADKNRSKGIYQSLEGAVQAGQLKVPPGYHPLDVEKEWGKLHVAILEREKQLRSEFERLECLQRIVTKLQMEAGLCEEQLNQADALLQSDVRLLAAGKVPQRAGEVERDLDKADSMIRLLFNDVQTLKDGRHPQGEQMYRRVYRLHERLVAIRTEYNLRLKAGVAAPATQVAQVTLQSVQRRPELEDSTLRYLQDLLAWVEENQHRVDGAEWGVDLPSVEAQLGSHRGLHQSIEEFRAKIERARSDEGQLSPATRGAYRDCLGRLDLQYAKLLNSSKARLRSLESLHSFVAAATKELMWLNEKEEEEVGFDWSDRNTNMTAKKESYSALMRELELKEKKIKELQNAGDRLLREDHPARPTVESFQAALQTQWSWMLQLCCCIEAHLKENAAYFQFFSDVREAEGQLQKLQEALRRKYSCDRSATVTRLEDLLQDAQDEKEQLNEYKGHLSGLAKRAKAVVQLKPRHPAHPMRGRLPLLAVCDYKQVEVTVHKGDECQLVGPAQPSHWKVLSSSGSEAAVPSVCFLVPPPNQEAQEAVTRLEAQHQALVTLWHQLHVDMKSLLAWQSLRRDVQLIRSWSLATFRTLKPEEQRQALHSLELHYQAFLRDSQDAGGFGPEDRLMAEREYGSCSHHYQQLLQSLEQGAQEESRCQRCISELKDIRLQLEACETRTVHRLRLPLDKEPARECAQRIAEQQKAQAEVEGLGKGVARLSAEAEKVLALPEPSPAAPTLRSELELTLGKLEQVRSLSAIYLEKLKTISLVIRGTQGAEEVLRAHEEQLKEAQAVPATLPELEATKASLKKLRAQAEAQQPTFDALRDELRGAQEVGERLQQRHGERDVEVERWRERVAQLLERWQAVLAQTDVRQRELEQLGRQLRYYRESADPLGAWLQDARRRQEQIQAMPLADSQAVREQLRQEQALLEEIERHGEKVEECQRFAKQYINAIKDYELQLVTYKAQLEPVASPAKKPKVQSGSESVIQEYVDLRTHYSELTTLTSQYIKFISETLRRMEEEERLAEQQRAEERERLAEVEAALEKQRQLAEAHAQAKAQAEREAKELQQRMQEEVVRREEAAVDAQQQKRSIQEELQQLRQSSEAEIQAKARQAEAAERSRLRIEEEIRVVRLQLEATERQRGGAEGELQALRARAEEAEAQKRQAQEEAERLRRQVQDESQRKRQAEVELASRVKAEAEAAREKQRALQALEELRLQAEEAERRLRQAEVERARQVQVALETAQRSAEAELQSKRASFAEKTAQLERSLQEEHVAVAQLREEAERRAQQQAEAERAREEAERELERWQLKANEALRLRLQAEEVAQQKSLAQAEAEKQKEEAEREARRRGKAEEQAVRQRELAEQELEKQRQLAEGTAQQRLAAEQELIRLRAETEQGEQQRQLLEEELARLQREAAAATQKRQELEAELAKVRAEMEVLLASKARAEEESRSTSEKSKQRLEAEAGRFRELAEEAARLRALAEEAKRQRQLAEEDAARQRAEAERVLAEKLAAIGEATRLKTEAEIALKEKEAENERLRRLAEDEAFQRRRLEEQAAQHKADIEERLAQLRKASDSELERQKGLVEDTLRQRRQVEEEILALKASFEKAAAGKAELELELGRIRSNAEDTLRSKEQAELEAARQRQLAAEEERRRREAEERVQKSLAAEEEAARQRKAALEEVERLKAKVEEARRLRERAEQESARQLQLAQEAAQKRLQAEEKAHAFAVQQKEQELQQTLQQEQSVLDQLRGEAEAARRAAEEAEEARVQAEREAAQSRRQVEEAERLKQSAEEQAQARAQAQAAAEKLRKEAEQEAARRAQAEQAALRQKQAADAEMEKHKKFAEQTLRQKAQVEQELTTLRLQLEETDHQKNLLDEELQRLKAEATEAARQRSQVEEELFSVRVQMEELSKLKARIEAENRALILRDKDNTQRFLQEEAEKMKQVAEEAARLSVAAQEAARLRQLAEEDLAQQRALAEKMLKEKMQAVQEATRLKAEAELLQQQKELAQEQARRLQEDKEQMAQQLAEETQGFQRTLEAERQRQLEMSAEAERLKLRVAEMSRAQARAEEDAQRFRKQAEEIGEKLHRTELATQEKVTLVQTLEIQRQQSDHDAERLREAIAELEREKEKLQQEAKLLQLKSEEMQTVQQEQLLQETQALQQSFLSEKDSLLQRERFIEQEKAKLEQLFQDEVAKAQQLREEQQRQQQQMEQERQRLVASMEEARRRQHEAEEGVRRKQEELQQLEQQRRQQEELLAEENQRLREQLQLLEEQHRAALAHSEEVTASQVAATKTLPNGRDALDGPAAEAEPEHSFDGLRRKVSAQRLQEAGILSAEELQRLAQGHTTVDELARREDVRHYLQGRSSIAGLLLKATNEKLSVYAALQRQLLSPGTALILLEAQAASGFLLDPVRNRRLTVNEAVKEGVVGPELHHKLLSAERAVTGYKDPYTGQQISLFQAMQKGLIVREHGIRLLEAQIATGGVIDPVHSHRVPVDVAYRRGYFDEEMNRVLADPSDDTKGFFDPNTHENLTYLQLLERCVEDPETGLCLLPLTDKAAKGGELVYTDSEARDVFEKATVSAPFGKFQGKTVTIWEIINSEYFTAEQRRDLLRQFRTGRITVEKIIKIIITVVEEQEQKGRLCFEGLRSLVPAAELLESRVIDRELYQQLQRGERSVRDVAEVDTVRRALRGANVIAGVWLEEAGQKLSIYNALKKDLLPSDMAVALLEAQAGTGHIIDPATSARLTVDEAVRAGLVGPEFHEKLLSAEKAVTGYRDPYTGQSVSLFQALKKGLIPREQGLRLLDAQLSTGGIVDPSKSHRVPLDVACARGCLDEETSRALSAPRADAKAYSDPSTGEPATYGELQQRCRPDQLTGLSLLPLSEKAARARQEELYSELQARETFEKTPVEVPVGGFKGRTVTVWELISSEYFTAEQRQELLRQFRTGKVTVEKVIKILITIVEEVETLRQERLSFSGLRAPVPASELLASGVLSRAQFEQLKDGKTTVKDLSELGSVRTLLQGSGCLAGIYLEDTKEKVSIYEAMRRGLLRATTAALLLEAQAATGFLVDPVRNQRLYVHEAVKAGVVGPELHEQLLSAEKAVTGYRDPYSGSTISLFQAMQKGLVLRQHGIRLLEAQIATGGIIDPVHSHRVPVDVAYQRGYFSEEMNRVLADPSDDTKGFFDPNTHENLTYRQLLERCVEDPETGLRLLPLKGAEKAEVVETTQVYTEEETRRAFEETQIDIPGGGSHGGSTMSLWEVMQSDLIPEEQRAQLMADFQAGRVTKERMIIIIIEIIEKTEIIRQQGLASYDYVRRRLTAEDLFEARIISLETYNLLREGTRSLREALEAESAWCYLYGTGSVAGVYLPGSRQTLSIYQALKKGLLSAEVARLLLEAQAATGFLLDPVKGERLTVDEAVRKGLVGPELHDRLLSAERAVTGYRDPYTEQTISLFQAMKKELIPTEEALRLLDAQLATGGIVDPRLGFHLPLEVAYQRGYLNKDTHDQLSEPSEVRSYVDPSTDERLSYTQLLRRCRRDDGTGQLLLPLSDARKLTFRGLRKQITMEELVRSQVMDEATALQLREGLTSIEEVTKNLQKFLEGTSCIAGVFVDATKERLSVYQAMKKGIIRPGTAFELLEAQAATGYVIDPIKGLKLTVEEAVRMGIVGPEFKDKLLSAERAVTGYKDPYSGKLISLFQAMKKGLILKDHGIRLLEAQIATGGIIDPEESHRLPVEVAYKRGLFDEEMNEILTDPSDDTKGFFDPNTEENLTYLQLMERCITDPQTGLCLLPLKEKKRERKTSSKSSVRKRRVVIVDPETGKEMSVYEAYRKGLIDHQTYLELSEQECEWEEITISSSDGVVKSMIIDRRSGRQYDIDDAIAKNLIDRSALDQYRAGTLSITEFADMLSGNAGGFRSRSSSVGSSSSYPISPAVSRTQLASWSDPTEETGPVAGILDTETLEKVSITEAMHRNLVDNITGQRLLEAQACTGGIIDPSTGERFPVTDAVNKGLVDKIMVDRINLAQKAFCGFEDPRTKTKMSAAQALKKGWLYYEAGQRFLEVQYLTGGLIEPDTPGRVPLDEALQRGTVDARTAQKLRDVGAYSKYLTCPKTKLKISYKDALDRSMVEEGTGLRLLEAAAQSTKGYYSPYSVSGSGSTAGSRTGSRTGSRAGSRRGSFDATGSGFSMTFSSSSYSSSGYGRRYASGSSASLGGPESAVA
# Chain of UniProt O95084 (O95084 whole entry): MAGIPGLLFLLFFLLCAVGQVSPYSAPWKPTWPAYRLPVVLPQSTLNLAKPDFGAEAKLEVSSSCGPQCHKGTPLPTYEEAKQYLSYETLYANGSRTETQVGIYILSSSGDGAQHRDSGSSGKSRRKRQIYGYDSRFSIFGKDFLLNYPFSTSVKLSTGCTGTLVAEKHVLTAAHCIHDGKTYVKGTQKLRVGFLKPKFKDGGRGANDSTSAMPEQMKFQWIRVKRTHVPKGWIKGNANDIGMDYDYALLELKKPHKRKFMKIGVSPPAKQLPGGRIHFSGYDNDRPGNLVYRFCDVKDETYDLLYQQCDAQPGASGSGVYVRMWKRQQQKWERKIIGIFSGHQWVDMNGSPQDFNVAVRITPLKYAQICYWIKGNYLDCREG
row,Target,lysine labeling ratio R10:1
1,IDE (lysine site: K364) (UniProt P14735),2.3
2,EPCAM (lysine site: K160) (UniProt P16422),2.33
3,CALD1 (lysine site: K119) (UniProt Q05682),2.67
4,EPPK1 (lysine site: K2707) (UniProt P58107),3.42
5,CSRP1 (lysine site: K112) (UniProt P21291),1.46 (active)
6,TFRC (lysine site: K585) (UniProt P02786),4.53
7,AHNAK (lysine site: K128) (UniProt Q09666),1.37 (active)
8,VAPA (lysine site: K188) (UniProt Q9P0L0),1.99 (active)
9,MSN (lysine site: K458) (UniProt P26038),1.55 (active)
10,UniProt P62249 (lysine site: K26),1.43 (active)
11,UniProt O95084 (lysine site: K185),2.74
12,FAT1 (lysine site: K101) (UniProt Q14517),2.6
13,ECH1 (lysine site: K83) (UniProt Q13011),1.59 (active)
14,UniProt Q9BS26 (lysine site: K130),2.57
15,HSPA5 (lysine site: K213) (UniProt P11021),5.61
16,GPI (lysine site: K89) (UniProt P06744),1.12 (active)
17,CCT4 (lysine site: K531) (UniProt P50991),3.03
18,LAMA5 (lysine site: K1940) (UniProt O15230),1.65 (active)
19,UniProt Q9Y653 (lysine site: K215),4.06
20,CTTN (lysine site: K235) (UniProt Q14247),1.56 (active)

row,Target,lysine labeling ratio R10:1
1,SPTAN1 (lysine site: K1699) (UniProt Q13813),3.27
2,HNRNPU (lysine site: K614) (UniProt Q00839),2.36
3,PTPRF (lysine site: K906) (UniProt P10586),4.94
4,UniProt P60866 (lysine site: K75),1.91 (active)
5,CDCP1 (lysine site: K413) (UniProt Q9H5V8),1.38 (active)
6,IGF1R (lysine site: K474) (UniProt P08069),3.24
7,ACSL3 (lysine site: K222) (UniProt O95573),2.52
8,UniProt Q32P28 (lysine site: K437),1.13 (active)
9,LMO7 (lysine site: K794) (UniProt Q8WWI1),2.02
10,UniProt Q14574 (lysine site: K381),1.61 (active)
11,EEF1G (lysine site: K243) (UniProt P26641),1.4 (active)
12,FAT4 (lysine site: K2004) (UniProt Q6V0I7),1.27 (active)
13,TKT (lysine site: K352) (UniProt P29401),6
14,UniProt Q15149 (lysine site: K2339),4.2
15,UniProt Q15149 (lysine site: K3285),4.73
16,SPTBN1 (lysine site: K1063) (UniProt Q01082),7.24
17,RPL28 (lysine site: K72) (UniProt P46779),2.12
18,HSPD1 (lysine site: K301) (UniProt P10809),2.58
19,FLNA (lysine site: K1071) (UniProt P21333),3.76
20,CCT2 (lysine site: K230) (UniProt P78371),3.3

# — the supplement of paper PMC11001985
